Laboratory results: ChEMBL document CHEMBL1961873, “Compounds: GSK PKIS; Assays: Nanosyn kinase panel” (2012)

Legend:
[1] = biological target: High affinity nerve growth factor receptor (Homo sapiens) (UniProt P04629); details: at 1 µM;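 note: each value is the mean percent inhibition of TRKA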
[2] = biological target: BDNF/NT-3 growth factors receptor (Homo sapiens) (UniProt Q16620); details: at 0.1 µM
[3] = biological target: BDNF/NT-3 growth factors receptor (Homo sapiens) (UniProt Q16620); details: at 1 µM
[4] = biological target: NT-3 growth factor receptor (Homo sapiens) (UniProt Q16288); details: at 0.1 µM
[5] = biological target: NT-3 growth factor receptor (Homo sapiens) (UniProt Q16288); details: at 1 µM
[6] = biological target: T1, Tyrosine-protein kinase TXK (Homo sapiens) (UniProt P42681); details: at 0.1 µM
T1 sequence (whole entry): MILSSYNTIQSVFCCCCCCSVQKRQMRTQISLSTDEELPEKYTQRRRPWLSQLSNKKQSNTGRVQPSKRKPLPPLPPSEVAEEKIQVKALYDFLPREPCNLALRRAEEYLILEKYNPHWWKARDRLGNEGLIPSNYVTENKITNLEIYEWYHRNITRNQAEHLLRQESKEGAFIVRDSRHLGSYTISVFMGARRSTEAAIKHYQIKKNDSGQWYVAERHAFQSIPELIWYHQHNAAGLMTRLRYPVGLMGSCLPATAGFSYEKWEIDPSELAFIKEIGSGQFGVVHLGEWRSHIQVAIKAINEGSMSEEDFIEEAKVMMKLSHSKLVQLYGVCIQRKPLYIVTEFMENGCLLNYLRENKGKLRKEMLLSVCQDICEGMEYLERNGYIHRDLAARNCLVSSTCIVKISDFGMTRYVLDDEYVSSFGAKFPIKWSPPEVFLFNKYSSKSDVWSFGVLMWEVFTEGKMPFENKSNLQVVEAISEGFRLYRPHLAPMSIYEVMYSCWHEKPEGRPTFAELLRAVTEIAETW

[7] = biological target: T1, Tyrosine-protein kinase TXK (Homo sapiens); details: at 1 µM
[8] = biological target: Non-receptor tyrosine-protein kinase TYK2 (Homo sapiens) (UniProt P29597); details: at 0.1 µM;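 note: each value is a mean of the inhibition readings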
Sequence of Non-receptor tyrosine-protein kinase TYK2 (Homo sapiens) (P29597 whole entry): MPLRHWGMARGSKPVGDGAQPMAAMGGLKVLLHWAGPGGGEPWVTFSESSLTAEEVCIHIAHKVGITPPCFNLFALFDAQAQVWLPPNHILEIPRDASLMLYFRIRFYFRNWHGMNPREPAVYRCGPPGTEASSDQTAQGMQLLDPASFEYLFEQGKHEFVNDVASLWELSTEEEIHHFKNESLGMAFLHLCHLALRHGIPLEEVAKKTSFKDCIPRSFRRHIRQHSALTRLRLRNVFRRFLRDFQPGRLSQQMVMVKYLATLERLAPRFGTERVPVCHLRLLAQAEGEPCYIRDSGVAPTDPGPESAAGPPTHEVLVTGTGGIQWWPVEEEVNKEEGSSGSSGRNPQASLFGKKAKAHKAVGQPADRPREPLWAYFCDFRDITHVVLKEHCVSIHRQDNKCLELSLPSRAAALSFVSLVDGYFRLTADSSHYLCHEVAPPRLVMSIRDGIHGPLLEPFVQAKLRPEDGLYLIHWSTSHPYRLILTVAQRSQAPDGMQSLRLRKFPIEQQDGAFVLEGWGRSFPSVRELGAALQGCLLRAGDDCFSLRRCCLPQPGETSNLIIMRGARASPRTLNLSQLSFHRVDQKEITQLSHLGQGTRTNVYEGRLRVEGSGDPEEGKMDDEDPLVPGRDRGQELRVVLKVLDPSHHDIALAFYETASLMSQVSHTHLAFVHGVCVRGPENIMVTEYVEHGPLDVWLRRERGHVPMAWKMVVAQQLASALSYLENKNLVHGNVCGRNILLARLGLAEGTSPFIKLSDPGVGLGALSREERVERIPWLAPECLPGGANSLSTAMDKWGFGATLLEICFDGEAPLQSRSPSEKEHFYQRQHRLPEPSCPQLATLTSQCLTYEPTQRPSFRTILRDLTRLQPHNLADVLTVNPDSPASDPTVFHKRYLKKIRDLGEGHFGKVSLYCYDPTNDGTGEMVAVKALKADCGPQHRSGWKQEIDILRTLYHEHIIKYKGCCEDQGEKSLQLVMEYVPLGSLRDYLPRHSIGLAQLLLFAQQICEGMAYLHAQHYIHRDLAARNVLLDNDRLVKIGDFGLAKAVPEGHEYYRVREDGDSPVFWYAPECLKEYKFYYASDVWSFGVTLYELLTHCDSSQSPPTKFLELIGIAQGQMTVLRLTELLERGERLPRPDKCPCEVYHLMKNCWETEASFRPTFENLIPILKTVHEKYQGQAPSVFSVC

[9] = biological target: T2, Dual specificity protein kinase TTK (Homo sapiens) (UniProt P33981); details: at 1 µM;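 note: reported figures are mean TTK inhibition at 1 µM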
T2 sequence (whole entry): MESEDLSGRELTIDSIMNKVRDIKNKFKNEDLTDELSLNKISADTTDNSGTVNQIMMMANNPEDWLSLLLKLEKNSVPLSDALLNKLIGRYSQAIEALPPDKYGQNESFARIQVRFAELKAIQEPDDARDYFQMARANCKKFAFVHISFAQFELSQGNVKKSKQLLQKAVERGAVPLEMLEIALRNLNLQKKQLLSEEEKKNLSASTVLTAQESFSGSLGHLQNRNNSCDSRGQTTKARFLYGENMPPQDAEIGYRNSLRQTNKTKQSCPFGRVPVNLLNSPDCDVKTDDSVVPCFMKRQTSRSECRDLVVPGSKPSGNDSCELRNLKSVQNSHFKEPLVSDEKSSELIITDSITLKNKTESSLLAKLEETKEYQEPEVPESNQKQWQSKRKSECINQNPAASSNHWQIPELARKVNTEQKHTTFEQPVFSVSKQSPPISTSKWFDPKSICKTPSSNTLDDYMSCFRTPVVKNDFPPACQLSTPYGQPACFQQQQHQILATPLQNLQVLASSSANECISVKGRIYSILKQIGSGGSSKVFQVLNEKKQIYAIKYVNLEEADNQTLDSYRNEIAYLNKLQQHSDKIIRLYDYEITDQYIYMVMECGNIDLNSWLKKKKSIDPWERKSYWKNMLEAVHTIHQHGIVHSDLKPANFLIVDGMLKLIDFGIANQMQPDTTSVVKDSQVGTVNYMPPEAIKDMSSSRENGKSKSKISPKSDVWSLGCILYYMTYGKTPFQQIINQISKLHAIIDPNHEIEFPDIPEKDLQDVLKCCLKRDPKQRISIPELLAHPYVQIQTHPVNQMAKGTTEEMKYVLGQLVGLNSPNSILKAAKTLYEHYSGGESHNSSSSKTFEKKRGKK

[10] = biological target: T3, Aurora kinase A (Homo sapiens) (UniProt O14965); details: at 0.1 µM
T3 sequence (whole entry): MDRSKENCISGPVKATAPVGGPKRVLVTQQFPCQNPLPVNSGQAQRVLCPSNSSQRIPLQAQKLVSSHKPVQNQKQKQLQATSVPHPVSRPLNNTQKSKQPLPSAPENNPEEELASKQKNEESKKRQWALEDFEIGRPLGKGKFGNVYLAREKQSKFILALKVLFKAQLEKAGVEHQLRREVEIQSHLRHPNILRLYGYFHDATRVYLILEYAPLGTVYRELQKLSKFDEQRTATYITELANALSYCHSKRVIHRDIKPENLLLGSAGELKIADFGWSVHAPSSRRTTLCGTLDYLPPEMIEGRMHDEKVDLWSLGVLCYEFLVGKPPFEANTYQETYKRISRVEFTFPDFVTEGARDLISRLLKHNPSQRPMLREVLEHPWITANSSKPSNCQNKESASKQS

[11] = biological target: T3, Aurora kinase A (Homo sapiens); details: at 1 µM
[12] = biological target: Aurora kinase B (Homo sapiens) (UniProt Q96GD4); details: at 0.1 µM
[13] = biological target: Aurora kinase B (Homo sapiens) (UniProt Q96GD4); details: at 1 µM
[14] = biological target: T4, Aurora kinase C (Homo sapiens) (UniProt Q9UQB9); details: at 0.1 µM
T4 sequence (whole entry): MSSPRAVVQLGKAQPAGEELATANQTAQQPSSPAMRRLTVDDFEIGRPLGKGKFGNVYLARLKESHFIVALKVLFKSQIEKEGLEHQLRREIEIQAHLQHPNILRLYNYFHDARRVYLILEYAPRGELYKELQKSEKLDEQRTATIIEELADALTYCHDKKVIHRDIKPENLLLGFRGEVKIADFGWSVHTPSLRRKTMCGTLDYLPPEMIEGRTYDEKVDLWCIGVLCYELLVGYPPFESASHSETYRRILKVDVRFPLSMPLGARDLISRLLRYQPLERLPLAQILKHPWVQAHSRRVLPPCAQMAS

[15] = biological target: T4, Aurora kinase C (Homo sapiens); details: at 1 µM
[16] = biological target: Serine/threonine-protein kinase 10 (Homo sapiens) (UniProt O94804); details: at 0.1 µM
Sequence of Serine/threonine-protein kinase 10 (Homo sapiens) (O94804 whole entry, looked up): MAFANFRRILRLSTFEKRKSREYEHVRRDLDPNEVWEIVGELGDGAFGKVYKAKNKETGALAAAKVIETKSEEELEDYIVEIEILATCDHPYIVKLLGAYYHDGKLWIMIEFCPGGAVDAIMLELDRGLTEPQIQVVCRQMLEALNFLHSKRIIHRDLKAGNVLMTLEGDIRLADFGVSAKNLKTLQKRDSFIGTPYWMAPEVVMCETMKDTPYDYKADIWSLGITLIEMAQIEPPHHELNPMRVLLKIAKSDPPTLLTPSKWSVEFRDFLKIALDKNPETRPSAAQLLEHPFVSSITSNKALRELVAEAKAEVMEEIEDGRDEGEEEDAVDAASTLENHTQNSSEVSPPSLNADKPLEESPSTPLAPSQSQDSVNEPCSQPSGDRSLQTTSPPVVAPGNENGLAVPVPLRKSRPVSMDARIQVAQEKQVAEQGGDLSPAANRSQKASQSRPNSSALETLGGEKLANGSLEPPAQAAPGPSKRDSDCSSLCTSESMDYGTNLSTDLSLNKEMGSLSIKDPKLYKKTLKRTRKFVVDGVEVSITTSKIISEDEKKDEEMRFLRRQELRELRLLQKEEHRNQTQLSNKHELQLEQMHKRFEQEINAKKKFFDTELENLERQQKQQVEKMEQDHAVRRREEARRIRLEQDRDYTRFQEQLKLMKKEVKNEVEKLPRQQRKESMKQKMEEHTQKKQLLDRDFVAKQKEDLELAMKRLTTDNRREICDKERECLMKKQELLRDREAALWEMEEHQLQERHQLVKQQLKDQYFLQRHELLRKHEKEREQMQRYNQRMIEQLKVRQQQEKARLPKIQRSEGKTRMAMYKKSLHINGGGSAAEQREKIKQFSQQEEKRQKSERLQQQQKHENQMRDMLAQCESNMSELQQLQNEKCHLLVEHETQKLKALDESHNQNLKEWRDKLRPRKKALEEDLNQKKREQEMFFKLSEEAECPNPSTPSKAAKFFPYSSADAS

[17] = biological target: Serine/threonine-protein kinase 10 (Homo sapiens) (UniProt O94804); details: at 1 µM
[18] = biological target: T5, Mitogen-activated protein kinase kinase kinase kinase 2 (Homo sapiens) (UniProt Q12851); details: at 0.1 µM
T5 sequence (whole entry): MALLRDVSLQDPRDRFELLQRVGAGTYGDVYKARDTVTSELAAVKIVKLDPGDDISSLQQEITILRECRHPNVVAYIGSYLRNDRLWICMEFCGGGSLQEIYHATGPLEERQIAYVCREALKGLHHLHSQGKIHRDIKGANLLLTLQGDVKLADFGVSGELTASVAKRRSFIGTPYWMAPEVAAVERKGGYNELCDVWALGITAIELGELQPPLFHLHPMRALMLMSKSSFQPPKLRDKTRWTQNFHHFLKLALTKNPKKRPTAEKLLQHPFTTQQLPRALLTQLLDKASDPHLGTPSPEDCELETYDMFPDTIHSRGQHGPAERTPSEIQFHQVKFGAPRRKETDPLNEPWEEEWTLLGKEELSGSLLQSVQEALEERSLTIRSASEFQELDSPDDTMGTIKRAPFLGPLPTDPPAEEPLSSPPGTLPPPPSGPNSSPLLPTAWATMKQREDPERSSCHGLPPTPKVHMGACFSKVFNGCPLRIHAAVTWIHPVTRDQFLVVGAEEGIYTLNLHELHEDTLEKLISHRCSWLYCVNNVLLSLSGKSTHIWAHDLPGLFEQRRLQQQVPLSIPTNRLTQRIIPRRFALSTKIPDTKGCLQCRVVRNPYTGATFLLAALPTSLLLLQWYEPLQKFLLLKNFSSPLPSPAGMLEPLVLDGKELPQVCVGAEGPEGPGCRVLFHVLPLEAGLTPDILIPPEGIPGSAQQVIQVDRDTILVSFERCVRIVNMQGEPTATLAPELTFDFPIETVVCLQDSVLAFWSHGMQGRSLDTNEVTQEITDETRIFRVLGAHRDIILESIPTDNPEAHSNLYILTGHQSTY

[19] = biological target: T5, Mitogen-activated protein kinase kinase kinase kinase 2 (Homo sapiens); details: at 1 µM
[20] = biological target: Mitogen-activated protein kinase kinase kinase kinase 4 (Homo sapiens) (UniProt O95819); details: at 0.1 µM
Sequence of Mitogen-activated protein kinase kinase kinase kinase 4 (Homo sapiens) (O95819 2-1239 limits assumed): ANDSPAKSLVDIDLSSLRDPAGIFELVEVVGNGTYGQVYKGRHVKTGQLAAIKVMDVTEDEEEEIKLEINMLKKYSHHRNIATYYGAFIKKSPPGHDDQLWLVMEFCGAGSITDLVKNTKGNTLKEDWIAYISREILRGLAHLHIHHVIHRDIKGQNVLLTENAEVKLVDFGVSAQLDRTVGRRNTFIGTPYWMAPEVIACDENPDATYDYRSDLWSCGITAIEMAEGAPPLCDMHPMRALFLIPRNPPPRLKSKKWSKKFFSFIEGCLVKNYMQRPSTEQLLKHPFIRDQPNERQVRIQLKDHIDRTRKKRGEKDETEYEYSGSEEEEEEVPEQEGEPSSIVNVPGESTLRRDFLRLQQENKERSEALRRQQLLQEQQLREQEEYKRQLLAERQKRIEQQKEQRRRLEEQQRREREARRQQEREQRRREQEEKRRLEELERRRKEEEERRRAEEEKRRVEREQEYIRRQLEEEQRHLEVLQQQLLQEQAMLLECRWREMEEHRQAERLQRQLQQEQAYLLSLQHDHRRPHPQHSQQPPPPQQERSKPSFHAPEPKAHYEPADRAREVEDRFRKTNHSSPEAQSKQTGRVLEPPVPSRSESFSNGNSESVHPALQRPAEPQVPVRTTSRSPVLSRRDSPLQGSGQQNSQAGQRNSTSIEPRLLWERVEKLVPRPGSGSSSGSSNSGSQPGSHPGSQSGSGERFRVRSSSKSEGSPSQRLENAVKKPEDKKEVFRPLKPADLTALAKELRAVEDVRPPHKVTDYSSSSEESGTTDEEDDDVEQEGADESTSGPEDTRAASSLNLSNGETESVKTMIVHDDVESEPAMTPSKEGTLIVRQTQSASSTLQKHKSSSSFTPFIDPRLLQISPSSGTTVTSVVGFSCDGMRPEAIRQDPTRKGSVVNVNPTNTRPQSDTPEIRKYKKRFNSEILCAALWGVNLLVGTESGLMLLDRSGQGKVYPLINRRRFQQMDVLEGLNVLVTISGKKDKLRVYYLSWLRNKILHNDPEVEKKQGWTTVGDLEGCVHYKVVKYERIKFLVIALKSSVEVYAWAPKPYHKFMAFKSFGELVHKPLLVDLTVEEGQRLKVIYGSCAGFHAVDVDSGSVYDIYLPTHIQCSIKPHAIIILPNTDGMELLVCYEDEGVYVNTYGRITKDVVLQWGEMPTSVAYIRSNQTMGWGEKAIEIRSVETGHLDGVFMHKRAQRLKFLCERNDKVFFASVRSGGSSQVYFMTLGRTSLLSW

Sequence of BDNF/NT-3 growth factors receptor (Homo sapiens) (Q16620 32-822 limits assumed): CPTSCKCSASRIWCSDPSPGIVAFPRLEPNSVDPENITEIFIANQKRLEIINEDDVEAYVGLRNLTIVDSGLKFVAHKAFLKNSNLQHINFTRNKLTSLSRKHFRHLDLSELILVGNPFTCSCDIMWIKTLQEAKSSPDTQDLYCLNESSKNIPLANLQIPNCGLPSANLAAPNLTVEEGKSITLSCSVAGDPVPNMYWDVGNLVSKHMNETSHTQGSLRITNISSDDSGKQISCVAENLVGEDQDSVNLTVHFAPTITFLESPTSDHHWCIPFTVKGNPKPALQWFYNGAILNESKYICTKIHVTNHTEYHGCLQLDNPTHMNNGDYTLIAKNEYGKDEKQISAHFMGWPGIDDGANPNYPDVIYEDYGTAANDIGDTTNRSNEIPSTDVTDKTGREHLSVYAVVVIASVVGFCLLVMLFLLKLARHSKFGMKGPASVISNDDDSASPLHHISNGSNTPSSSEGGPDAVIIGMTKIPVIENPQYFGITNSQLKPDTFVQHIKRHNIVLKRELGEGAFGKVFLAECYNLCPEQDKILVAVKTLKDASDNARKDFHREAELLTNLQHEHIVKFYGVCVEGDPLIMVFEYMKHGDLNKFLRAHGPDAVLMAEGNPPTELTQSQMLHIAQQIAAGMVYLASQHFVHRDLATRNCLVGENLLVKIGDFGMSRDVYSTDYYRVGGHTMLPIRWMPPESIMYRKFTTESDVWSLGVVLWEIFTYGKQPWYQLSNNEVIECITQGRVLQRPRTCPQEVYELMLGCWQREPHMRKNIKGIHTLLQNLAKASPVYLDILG
Sequence of High affinity nerve growth factor receptor (Homo sapiens) (P04629 33-796 limits assumed): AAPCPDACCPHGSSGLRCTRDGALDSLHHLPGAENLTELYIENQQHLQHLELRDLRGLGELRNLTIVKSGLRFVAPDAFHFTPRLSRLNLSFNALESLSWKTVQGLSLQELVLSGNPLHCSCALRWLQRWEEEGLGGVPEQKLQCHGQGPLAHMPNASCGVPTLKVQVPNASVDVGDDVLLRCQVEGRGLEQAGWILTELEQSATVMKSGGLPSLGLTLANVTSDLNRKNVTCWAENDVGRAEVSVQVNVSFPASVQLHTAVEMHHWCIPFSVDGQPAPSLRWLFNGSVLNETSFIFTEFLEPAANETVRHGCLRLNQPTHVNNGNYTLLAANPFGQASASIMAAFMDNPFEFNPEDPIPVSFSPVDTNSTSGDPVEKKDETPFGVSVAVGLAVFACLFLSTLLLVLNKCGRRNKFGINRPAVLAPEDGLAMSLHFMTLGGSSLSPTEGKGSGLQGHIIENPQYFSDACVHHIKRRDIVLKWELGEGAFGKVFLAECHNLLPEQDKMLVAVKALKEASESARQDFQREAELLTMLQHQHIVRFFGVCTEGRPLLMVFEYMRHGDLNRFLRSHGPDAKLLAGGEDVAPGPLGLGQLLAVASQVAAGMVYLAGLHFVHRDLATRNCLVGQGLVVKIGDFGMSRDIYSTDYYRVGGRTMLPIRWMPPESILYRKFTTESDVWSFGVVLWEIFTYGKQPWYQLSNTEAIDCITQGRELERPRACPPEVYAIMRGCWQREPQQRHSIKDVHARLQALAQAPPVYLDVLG

## COc1cc(C)c(NC(=O)CN(C)C)cc1Nc1nc(Nc2cccc(F)c2C(N)=O)c2cc[nH]c2n1
[1]
  inhibition: 13%
[2]
  inhibition: 2.25%
[3]
  inhibition: 1.27%
[4]
  inhibition: 2.83%
[5]
  inhibition: 4.14%
[6]
  inhibition: 0.4%
[7]
  inhibition: -0.74%
[8]
  inhibition: 1%
[9]
  inhibition: 53.5%
[10]
  inhibition: 2.06%
[11]
  inhibition: 13.5%
[12]
  inhibition: -2.09%
[13]
  inhibition: 6.07%
[14]
  inhibition: -0.55%
[15]
  inhibition: 12.3%
[16]
  inhibition: 2.47%
[17]
  inhibition: 3.17%
[18]
  inhibition: 9.71%
[19]
  inhibition: 43.9%
[20]
  inhibition: 4.26%

## [O-][S+]1CCN(Cc2ccc(-c3ccc4ncnc(Nc5ccc(OCc6ccccc6)c(F)c5)c4c3)o2)CC1
[1]
  inhibition: 1.44%
[2]
  inhibition: 1.84%
[3]
  inhibition: 1.51%
[4]
  inhibition: 0.84%
[5]
  inhibition: 2.26%
[6]
  inhibition: 2.49%
[7]
  inhibition: 3.34%
[8]
  inhibition: -3.81%
[9]
  inhibition: 12.9%
[10]
  inhibition: 2.01%
[11]
  inhibition: 5.78%
[12]
  inhibition: 1.65%
[13]
  inhibition: 4.29%
[14]
  inhibition: 0.94%
[15]
  inhibition: 7.34%
[16]
  inhibition: 2.71%
[17]
  inhibition: 6.62%
[18]
  inhibition: 0.36%
[19]
  inhibition: 1.57%
[20]
  inhibition: 3.5%

## COc1cc2ncn(-c3cc(OCc4ccccc4Cl)c(C(N)=O)s3)c2cc1OC
[1]
  inhibition: 2.92%
[2]
  inhibition: 2.11%
[3]
  inhibition: 13.7%
[4]
  inhibition: 3.13%
[5]
  inhibition: 20.4%
[6]
  inhibition: 2.99%
[7]
  inhibition: 13.2%
[8]
  inhibition: 2.29%
[9]
  inhibition: 0.54%
[10]
  inhibition: 1.9%
[11]
  inhibition: 23.5%
[12]
  inhibition: 4.78%
[13]
  inhibition: 29.9%
[14]
  inhibition: 2.35%
[15]
  inhibition: 40.5%
[16]
  inhibition: 67.3%
[17]
  inhibition: 99%
[18]
  inhibition: 7%
[19]
  inhibition: 30.8%
[20]
  inhibition: 13.9%

## COc1cc2ncn(-c3cc(O[C@H](C)c4ccccc4Cl)c(C(N)=O)s3)c2cc1OC
[1]
  inhibition: 12.4%
[2]
  inhibition: 8.25%
[3]
  inhibition: 43.3%
[4]
  inhibition: 16.1%
[5]
  inhibition: 62.6%
[6]
  inhibition: 5.04%
[7]
  inhibition: 15.8%
[8]
  inhibition: -0.55%
[9]
  inhibition: 13.2%
[10]
  inhibition: 2.7%
[11]
  inhibition: 30.1%
[12]
  inhibition: 8.7%
[13]
  inhibition: 37.9%
[14]
  inhibition: 4.62%
[15]
  inhibition: 50.7%
[16]
  inhibition: 99.3%
[17]
  inhibition: 88%
[18]
  inhibition: 13.6%
[19]
  inhibition: 47.4%
[20]
  inhibition: 4.5%

## CC1=C(C(=O)Nc2ccc3[nH]ncc3c2)C(c2ccc(F)cc2)NC(=O)N1 (stereo not given)
[1]
  inhibition: 3.3%
[2]
  inhibition: 0.91%
[3]
  inhibition: 4.06%
[4]
  inhibition: 0.06%
[5]
  inhibition: 5.04%
[6]
  inhibition: 1.25%
[7]
  inhibition: 3.78%
[8]
  inhibition: 1.26%
[9]
  inhibition: 1.11%
[10]
  inhibition: 7.75%
[11]
  inhibition: 62.7%
[12]
  inhibition: 3.96%
[13]
  inhibition: 18.5%
[14]
  inhibition: 2.09%
[15]
  inhibition: 26.9%
[16]
  inhibition: 1.26%
[17]
  inhibition: 5.18%
[18]
  inhibition: 1.97%
[19]
  inhibition: 3.21%
[20]
  inhibition: 7.49%

## COc1ccc(-c2ccncc2)cc1C(N)=O
[1]
  inhibition: 6.42%
[2]
  inhibition: 3.52%
[3]
  inhibition: 3.6%
[4]
  inhibition: 4.78%
[5]
  inhibition: 4.79%
[6]
  inhibition: 4.98%
[7]
  inhibition: 5.36%
[8]
  inhibition: -2.48%
[9]
  inhibition: 8.41%
[10]
  inhibition: 2.92%
[11]
  inhibition: 4.17%
[12]
  inhibition: 5.11%
[13]
  inhibition: 7.24%
[14]
  inhibition: 1.6%
[15]
  inhibition: 5.22%
[16]
  inhibition: 8.76%
[17]
  inhibition: 12.9%
[18]
  inhibition: 0.72%
[19]
  inhibition: 3.34%
[20]
  inhibition: 4.28%

## COc1ccc(-c2coc3ncnc(N)c23)cc1
[1]
  inhibition: 2.06%
[2]
  inhibition: 2.05%
[3]
  inhibition: 1.62%
[4]
  inhibition: 2.53%
[5]
  inhibition: 2.68%
[6]
  inhibition: 2.99%
[7]
  inhibition: 6.19%
[8]
  inhibition: -3.01%
[9]
  inhibition: 11.5%
[10]
  inhibition: 3.09%
[11]
  inhibition: 7.06%
[12]
  inhibition: 3.4%
[13]
  inhibition: 8.81%
[14]
  inhibition: 1.56%
[15]
  inhibition: 15.3%
[16]
  inhibition: 3.11%
[17]
  inhibition: 8.06%
[18]
  inhibition: 1.83%
[19]
  inhibition: 6.08%
[20]
  inhibition: 4.43%
